Our source for the growth values is PubChem BioAssay (NCI).

Compounds without any hit were thinned out: in the full panel of roughly 83,000, 20% have a hit.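 In brief: 96-well plates, 48 h treatment, single concentration, percent growth endpoint.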 Calls of active or inactive are those of the source. How the source made its calls: active means growth percent below 10; inactive means the rest.

The experiment concerns BT-549 breast. Briefly: NCI-60 one-dose screen, 48 h (100 = growth as untreated, 0 = no growth, -100 = all killed). To be noted: 10 µM unless noted.
Regarding `N#C/C(=C\c1ccc(-c2ccc(Cl)cc2)o1)C(=O)Nc1ncc(Cc2ccc(Br)cc2)s1`, the growth is 24.7% (inactive).

For `O=C(COc1ccc(/C=C2\C(=O)Nc3ccc(Cl)cc32)cc1)Nc1ccc(Cl)cc1`, the growth is 70.2% (inactive).

`CC(O)c1cccc(/C(N)=N/C(N)=N/c2nc3ccccc3s2)c1` (stereo not drawn): the growth was 117% (inactive).

Consider `O=C(CN1CCN(c2cc(=O)[nH]c3ccc(F)cc23)CC1)N(c1ccccc1)c1ccccc1`, for which the growth is 104% (inactive).

On to `Cn1c(SCC(=O)c2ccc(Br)cc2)nc2ccccc2c1=O`, for which the growth was 98.9% (inactive).

In the case of `NC(N)=NS(=O)(=O)c1ccc(N=Nc2c(N)nn(-c3ccc([N+](=O)[O-])cc3[N+](=O)[O-])c2N)cc1`, the growth is 123% (inactive).

Turning to `Cc1cc2nc3c4cc(C#N)ccc4n(CCN(C)C)c3nc2cc1C`, the growth was -28.3% (active).

`O=C(CCCCCCN1CC(=O)N2[C@@H](c3cccs3)c3[nH]c4ccccc4c3C[C@H]2C1=O)NO`: the growth was 104% (inactive).

With `O=C(CSc1nc2ccccc2c(=O)n1CCc1ccccc1)Nc1ccc(S(=O)(=O)Nc2ccc(Cl)nn2)cc1`, the growth is 98.9% (inactive).

Consider `CC1=C(C)C(=O)C(Nc2ccc(C)c(C)c2)=C(Br)C1=O`, for which the growth was 100% (inactive).

Regarding `COc1cc(/C=C2/C(=O)Nc3ccc(Cl)cc32)ccc1OCc1ccc(Cl)cc1`, the growth was 101% (inactive).

In the case of `Cc1ccc2c(n1)C(=O)C(Cl)=C(Nc1ccc(C(C)C)cc1)C2=O`, the growth was 91.9% (inactive).

With `CN1CCN(c2ccc(Nc3nc(NCCNS(=O)(=O)c4ccccc4)c4sccc4n3)cc2)CC1`, the growth was 108% (inactive).

For the compound `CNC(=O)c1cc(N2CCc3cc(NC(=O)Nc4ccc(N5CCN(C)CC5)c(C(F)(F)F)c4)ccc32)ccn1`, the growth was 84.9% (inactive).

As to `C=C(C)[C@@H]1CC[C@]2(COCCCNCCCN)CC[C@]3(C)[C@H](CC[C@@H]4[C@@]5(C)CC[C@H](O)C(C)(C)[C@@H]5CC[C@]43C)[C@@H]12`, the growth was -77.4% (active).

`CN1CCN(Cc2ccc(NC(=O)c3cncc(C#Cc4cnc5ccc(OCC6COC6)nn45)c3)cc2C(F)(F)F)CC1`: the growth is -71.5% (active).

Regarding `O=C(COc1ccc(/C=C2\C(=O)Nc3ccc(F)cc32)cc1)Nc1ccccc1`, the growth is 116% (inactive).

Consider `CN1CCN(c2ccc(Nc3nc(NCCCNS(=O)(=O)c4ccc(F)cc4)c4sccc4n3)cc2)CC1`, for which the growth is 65.9% (inactive).

Turning to `COc1cccc(N2CCN(C3=C(Cl)C(=O)c4ncccc4C3=O)CC2)c1`, the growth was 105% (inactive).

On to `C#CCOc1cccc(-c2nc(N)nc(Nc3ccccc3SSc3ccccc3Nc3nc(N)nc(-c4cccc(OCC#C)c4)n3)n2)c1`, for which the growth is 58.8% (inactive).

Take `O=C(CSc1nnc(-c2ccc(Cl)cc2)n1-c1ccccc1)Nc1ccc(Cl)cc1`: the growth is 70.2% (inactive).

For `NC(=O)n1c(=O)n(-c2cccc(C(F)(F)F)c2)c(=O)c2cc(-c3ccc(F)cc3F)ccc21`, the growth was -12.5% (active).

On to `C#CCOc1ccc(/C=N/Nc2nc(-c3ccc(OC)cc3)cs2)cc1`, for which the growth was 89.1% (inactive).

As to `O=C(CSc1nnc(-c2ccc(Cl)cc2)n1-c1ccccc1)Nc1ccccc1Cl`, the growth was 53.8% (inactive).

With `CN1CCN(Cc2ccc(NC(=O)c3cncc(C#Cc4cnc5ccc(OCCCS(C)(=O)=O)nn45)c3)cc2C(F)(F)F)CC1`, the growth is -21.5% (active).

As to `CCOC(=O)c1c(NCC(=O)Nc2cccc([N+](=O)[O-])c2)sc(C(C)=O)c1C`, the growth was -40.7% (active).

With `N#Cc1c(-c2cccs2)cc(-c2cnccn2)nc1SCC(=O)N/N=C/c1ccccc1`, the growth was 14.8% (inactive).

With `CN1CCN(Cc2ccc(NC(=O)c3cncc(C#Cc4cnc5ccc(O[C@@H]6CCOC6)nn45)c3)cc2C(F)(F)F)CC1`, the growth was -81.9% (active).

For `O=C(CCCCCCNC(=O)c1csc(Br)n1)NO`, the growth is 88.4% (inactive).

On to `O=C(NCCNc1cc(-c2cn(-c3ccccc3)nc2-c2cccc(O)c2)ccn1)Nc1cc(C(F)(F)F)cc(C(F)(F)F)c1`, for which the growth is 99.4% (inactive).

In the case of `COC(=O)c1ccc(NC2=C(Cl)C(=O)c3nc(C)ccc3C2=O)cc1`, the growth was 99% (inactive).

For `CCOP(=O)(OCC)OC[C@]12CCC(C)(C)C[C@H]1C1=CC[C@@H]3[C@@]4(C)CC[C@H](OP(=O)(OCC)OCC)C(C)(C)[C@@H]4CC[C@@]3(C)[C@]1(C)CC2`, the growth is 54.1% (inactive).

As to `C/C(=N/N)c1nnn(-c2ccc(Br)cc2)c1C`, the growth is 102% (inactive).

On to `O=C(N/N=C\c1ccc(F)cc1)c1ccc2nc(-c3ccc(Br)cc3)[nH]c2c1`, for which the growth is 73.5% (inactive).

In the case of `O=C1Nc2ccc(F)cc2/C1=C\C(=O)c1ccc(NS(=O)(=O)c2ccccc2)cc1`, the growth was 111% (inactive).

Turning to `CCCCCc1ccc(S(=O)(=O)Nc2cc(-c3csc(N)n3)ccc2OC)cc1`, the growth is 102% (inactive).

Consider `CN1CCN(c2ccc(Nc3nc(NCCNS(=O)(=O)c4ccc5ccccc5c4)c4sccc4n3)cc2)CC1`, for which the growth is 86.7% (inactive).

Take `CCn1c2ccc(/C=N/N(C)S(=O)(=O)CCN(C)C)cc2c2cc(/C=N/N(C)S(=O)(=O)CCN(C)C)ccc21`: the growth was 72.4% (inactive).
